We go through eleven molecules from PubChem BioAssay (EPA / NIEHS).

Assay [1] addresses Glucocorticoid receptor (Homo sapiens) (UniProt P04150). Briefly: ATG_GR_TRANS: Attagene TRANS-FACTORIAL HepG2 Assay for human Glucocorticoid Receptor (GR) (AID 2282978; active means hit-call score of the fitted dose curve at least 0.9, where 1 is the maximum;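 further: activators score as hits since higher reporter transcript over DMSO is fitted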). Particulars: HepG2 Attagene TRANS GR reporter, mRNA transcription. An outline of the steps: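 Transiently transfected HepG2 cells express chimeric NR-GAL4 proteins acting on GAL4-UAS reporter units. Compounds are applied for 24 h. mRNA induction over DMSO is measured by capillary electrophoresis.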

Assay [2] is described as follows: ATG_M_32_TRANS: Attagene TRANS-FACTORIAL HepG2 Assay for M32 Transcription Factor (Internal Marker) (AID 2282984; active means hit-call score of the fitted dose curve at least 0.9, where 1 is the maximum;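 further: transcript level of a background control reporter unit measured by RT-PCR and capillary electrophoresis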). To be noted: HepG2 Attagene TRANS M32 internal marker reporter. The essentials:
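HepG2 cells transiently transfected with GAL4-UAS reporter units, dosed for 24 hours. Reporter mRNA quantified by RT-PCR, 6-FAM labelling, HpaI digestion and capillary electrophoresis; internal-marker signal fitted upward relative to DMSO.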

Assay [3] concerns the target Transcriptional activator Myb (Homo sapiens) (UniProt P10242). Kind of assay: ATG_Myb_CIS: Attagene CIS-FACTORIAL HepG2 Assay for human Myeloblastosis (Myb) Proto-Oncogene Transcription Factor (AID 2282986). To be noted: HepG2 Attagene CIS-FACTORIAL Myb reporter transcription; actives raise or lower the signal. The essentials:
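Using HepG2 liver cells bearing transiently transfected cis-promoter reporter constructs, the assay measures induction or loss of reporter mRNA after 24 hours of dosing. Detection used fluorescently labeled RT-PCR products separated by capillary electrophoresis.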

Assay [4] has as its target Nuclear respiratory factor 1 (Homo sapiens) (UniProt Q16656). Briefly: ATG_NRF1_CIS: Attagene CIS-FACTORIAL HepG2 Assay for human Nuclear Respiratory Factor 1 (NRF1) Orphan Gene (AID 2282987). To be noted: HepG2 NRF1 cis-element reporter, Attagene multiplex; actives raise or lower the signal. The essentials:
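Reporter mRNA induction or loss in HepG2 cells after 24 h dosing; cis-regulated reporter constructs report endogenous transcription-factor activity. Quantified by RT-PCR/capillary electrophoresis fluorescence, DMSO-referenced.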

Assay [5] can be described thus: ATG_NFI_CIS: Attagene CIS-FACTORIAL HepG2 Assay for human Nuclear Factor I (NFI) (AID 2282989). Particulars: HepG2 cis-regulatory reporter, NFI response element transcription; actives raise or lower the signal. The essentials: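 Cells: human liver HepG2, transiently transfected with promoter-regulated reporter transcription units. Exposure 24 h. Detection: fluorescent RT-PCR products separated by capillary electrophoresis, normalised to DMSO negative control.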

A short description of assay [6]: ATG_NF_kB_CIS: Attagene CIS-FACTORIAL HepG2 Assay for human Nuclear Factor Kappa B (NF-kB) (AID 2282991). Particulars: HepG2 Attagene cis-factorial NF-kB reporter mRNA; actives raise or lower the signal. The essentials: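 DMSO served as negative control and baseline for bidirectional curve fitting. Transiently transfected HepG2 cells were dosed for 24 h, then reporter transcripts were measured by RT-PCR with capillary electrophoresis detection.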

Assay [7] in a line: ATG_NRF2_ARE_CIS: Attagene CIS-FACTORIAL HepG2 Assay for human Nuclear Factor Erythroid 2 Related Factor 2 (NFR2) response to Antioxidant Response Elements (ARE) (AID 2282992).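 On AC50: reporter mRNA level measured by RT-PCR and capillary electrophoresis fluorescence.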 Particulars: HepG2 Attagene ARE/NRF2 reporter, transcription factor activity; actives raise or lower the signal. An outline of the steps:
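HepG2 cells transiently transfected with multiplexed cis-regulated reporter transcription units measure endogenous transcription factor activity. Reporter mRNA at 24 h is quantified by RT-PCR, fluorescent labelling and capillary electrophoresis, with bidirectional fitting relative to DMSO.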

The nature of assay [8]: ATG_Oct_MLP_CIS: Attagene CIS-FACTORIAL HepG2 Assay for human Octamer-Binding Transcription Factor (Oct) (AID 2282993). Particulars: HepG2 Attagene cis-factorial Oct reporter, mRNA; actives raise or lower the signal. The essentials: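 HepG2, transient MRTU transfection, cis promoter elements; 24 h dosing; RT-PCR/CE fluorescence read-out of reporter mRNA; fit both directions vs DMSO.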

Assay [9] deals with Cellular tumor antigen p53 (Homo sapiens) (UniProt P04637). Briefly: ATG_p53_CIS: Attagene CIS-FACTORIAL HepG2 Assay for human p53 Transcription Factor (AID 2282994). To be noted: HepG2 p53 cis-element reporter, Attagene mRNA; actives raise or lower the signal. An outline of the steps:
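HepG2 cells transiently transfected with multiplexed cis-regulated reporter transcription units read endogenous TF activity. After 24 h compound exposure, reporter mRNA was quantified by RT-PCR, fluorescent labelling, HpaI digestion and capillary electrophoresis; bidirectional fits versus DMSO baseline.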

Assay [10] is described as follows: BSK_3C_TissueFactor: BioMAP Diversity Plus: 3C Assay for Tissue Factor Biomarker Activity (AID 2282997). Particulars: BioMAP 3C HUVEC, tissue factor biomarker readout; actives raise or lower the signal. The essentials: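 HUVEC were treated 24 h, then surface tissue factor measured by ELISA and fitted bidirectionally against DMSO. Parallel SRB total-protein staining assessed overt cytotoxicity at the same time point.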

The nature of assay [11]: BSK_3C_uPAR: BioMAP Diversity Plus: 3C Assay for Urokinase-type plasminogen activator receptor (uPAR) Biomarker Activity (AID 2282998). To be noted: BioMAP 3C HUVEC, uPAR biomarker ELISA; actives raise or lower the signal. An outline of the steps:
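A multiplexed primary-cell system built on human umbilical vein endothelium was used, with chemical present for 24 h before reading. Cell-surface uPAR was detected by ELISA; signal change in either direction counted against DMSO.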

Assay [12] addresses Bile acid receptor (Homo sapiens) (UniProt Q96RI1). Kind of assay: ATG_FXR_TRANS: Attagene TRANS-FACTORIAL HepG2 Assay for Farnesoid X Receptor (FXR) (AID 2282979; active means hit-call score of the fitted dose curve at least 0.9, where 1 is the maximum;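 further: hits raise reporter mRNA above DMSO so AC50 marks FXR activation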). Particulars: HepG2 Attagene TRANS FXR-GAL4 reporter transcription. An outline of the steps: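 HepG2 cells were transiently transfected with GAL4-UAS reporters driven by chimeric NR-Gal4 proteins and dosed for 24 h. Reporter mRNA was quantified by RT-PCR, fluorescent labelling, HpaI digestion and capillary electrophoresis, with gain of signal scored versus DMSO.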

The target of assay [13] is Oxysterols receptor LXR-alpha (Homo sapiens) (UniProt Q13133). Kind of assay: ATG_LXRa_TRANS: Attagene TRANS-FACTORIAL HepG2 Assay for human Liver X Receptor alpha (LXRa) (AID 2282980; active means hit-call score of the fitted dose curve at least 0.9, where 1 is the maximum). To be noted: HepG2 Attagene TRANS reporter, LXRa transactivation. The essentials: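 HepG2 cells transiently transfected with GAL4-UAS reporter units for chimeric NR-Gal4 proteins, exposed to chemicals for 24 h. Reporter mRNA quantified by RT-PCR and capillary electrophoresis; gain of signal fitted relative to DMSO.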

Assay [14] addresses Oxysterols receptor LXR-beta (Homo sapiens) (UniProt P55055). Briefly: ATG_LXRb_TRANS: Attagene TRANS-FACTORIAL HepG2 Assay for human Liver X Receptor beta (LXRb) (AID 2282981; active means hit-call score of the fitted dose curve at least 0.9, where 1 is the maximum). To be noted: HepG2 Attagene TRANS GAL4-LXRb reporter, mRNA. The essentials: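 HepG2 cells transiently transfected with GAL4-UAS reporter units for chimeric NR-Gal4 proteins, dosed for 24 h. Reporter transcripts measured by RT-PCR and capillary electrophoresis; gain-of-signal fitting relative to DMSO.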

In assay [15] the target is Hepatocyte nuclear factor 4-alpha (Homo sapiens) (UniProt P41235). Kind of assay: ATG_HNF4a_TRANS: Attagene TRANS-FACTORIAL HepG2 Assay for human Hepatocyte Nuclear Factor 4 alpha (HNF4a) (AID 2282982; active means hit-call score of the fitted dose curve at least 0.9, where 1 is the maximum). Particulars: HepG2 HNF4a transactivation reporter, mRNA readout. An outline of the steps: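 HepG2 cells transiently transfected with HNF4a-Gal4 chimera and GAL4-UAS reporter units, dosed for 24 h. Reporter mRNA measured by RT-PCR, fluorescent primer extension and capillary electrophoresis; gain-of-signal fitted relative to DMSO.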

Assay [16] is described as follows: ATG_M_06_TRANS: Attagene TRANS-FACTORIAL HepG2 Assay for M06 Transcription Factor (Internal Marker) (AID 2282983; active means hit-call score of the fitted dose curve at least 0.9, where 1 is the maximum;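 further: reporter transcript level by RT-PCR then capillary electrophoresis fluorescence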). To be noted: HepG2 Attagene TRANS M06 internal marker reporter. The essentials: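 HepG2 cells transiently transfected with GAL4-UAS multiple reporter units, dosed 24 h. Reporter RNA reverse-transcribed, PCR-amplified, 6-FAM-labeled, HpaI-digested and quantified by capillary electrophoresis; this internal-marker signal fitted upward relative to DMSO.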

Assay [17] addresses Myc proto-oncogene protein (Homo sapiens) (UniProt P01106). Kind of assay: ATG_Myc_CIS: Attagene CIS-FACTORIAL HepG2 Assay for human Myelocytomatosis (Myc) Proto-Oncogene Transcription Factor (AID 2282990). To be noted: HepG2, Attagene cis-reporter transcription factor activity; actives raise or lower the signal. The essentials:
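Read-out: fluorescent reporter mRNA fragments resolved by capillary electrophoresis after RT-PCR. Human HepG2 liver cells carried transfected cis-element reporter units and were dosed for 24 h. Gain or loss of signal fitted relative to DMSO baseline.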

In assay [18] the target is Nuclear receptor subfamily 4 group A member 2 (Homo sapiens) (UniProt P43354). Briefly: ATG_NURR1_TRANS: Attagene TRANS-FACTORIAL HepG2 Assay for human Nuclear Receptor Related Protein 1 (NURR1) (AID 2282985; active means hit-call score of the fitted dose curve at least 0.9, where 1 is the maximum). To be noted: HepG2 Attagene TRANS reporter, mRNA readout. An outline of the steps:
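HepG2 cells transiently transfected with NURR1-Gal4 chimera and GAL4-UAS reporter units; after 24 hr compound exposure, reporter mRNA quantified by RT-PCR and capillary electrophoresis; gain of signal fitted against DMSO.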

The structures appear in SMILES notation. Inconclusive results are not listed. The source made the active and inactive calls. How the source made its calls, unless noted: active means hit-call score of the fitted dose curve at least 0.9, where 1 is the maximum; inactive means score below 0.9.

Sequence of Oxysterols receptor LXR-alpha (Homo sapiens) (Q13133 whole entry, looked up, the tested form may be a part): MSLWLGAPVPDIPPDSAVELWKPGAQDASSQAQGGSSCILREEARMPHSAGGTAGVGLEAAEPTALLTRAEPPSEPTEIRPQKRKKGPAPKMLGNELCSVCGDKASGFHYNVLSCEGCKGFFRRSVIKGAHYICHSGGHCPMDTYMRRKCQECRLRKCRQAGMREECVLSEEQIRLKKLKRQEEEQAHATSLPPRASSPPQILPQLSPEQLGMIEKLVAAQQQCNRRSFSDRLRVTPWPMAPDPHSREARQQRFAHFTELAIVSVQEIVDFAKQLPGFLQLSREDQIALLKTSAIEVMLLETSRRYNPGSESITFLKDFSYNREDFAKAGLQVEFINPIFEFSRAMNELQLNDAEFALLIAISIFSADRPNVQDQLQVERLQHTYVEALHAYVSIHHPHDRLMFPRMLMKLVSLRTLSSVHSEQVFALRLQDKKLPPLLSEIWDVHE
Sequence of Transcriptional activator Myb (Homo sapiens) (P10242 whole entry, looked up): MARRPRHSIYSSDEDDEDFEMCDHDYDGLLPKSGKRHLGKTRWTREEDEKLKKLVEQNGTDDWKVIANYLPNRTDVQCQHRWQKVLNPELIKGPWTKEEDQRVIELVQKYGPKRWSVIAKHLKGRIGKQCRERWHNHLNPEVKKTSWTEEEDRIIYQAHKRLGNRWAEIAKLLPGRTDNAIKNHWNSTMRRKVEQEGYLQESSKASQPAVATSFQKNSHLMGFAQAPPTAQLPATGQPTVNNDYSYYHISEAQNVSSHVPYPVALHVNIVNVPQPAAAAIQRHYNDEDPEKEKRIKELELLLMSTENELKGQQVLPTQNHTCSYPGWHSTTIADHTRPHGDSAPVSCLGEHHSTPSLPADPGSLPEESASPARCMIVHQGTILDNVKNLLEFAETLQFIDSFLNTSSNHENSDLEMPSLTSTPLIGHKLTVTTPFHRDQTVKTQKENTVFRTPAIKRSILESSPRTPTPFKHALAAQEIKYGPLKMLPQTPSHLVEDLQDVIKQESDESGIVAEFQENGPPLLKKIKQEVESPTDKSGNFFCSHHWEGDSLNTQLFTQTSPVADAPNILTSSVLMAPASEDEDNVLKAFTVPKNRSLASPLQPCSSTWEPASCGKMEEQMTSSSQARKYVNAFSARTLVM
Sequence of Myc proto-oncogene protein (Homo sapiens) (P01106 whole entry, looked up, the tested form may be a part): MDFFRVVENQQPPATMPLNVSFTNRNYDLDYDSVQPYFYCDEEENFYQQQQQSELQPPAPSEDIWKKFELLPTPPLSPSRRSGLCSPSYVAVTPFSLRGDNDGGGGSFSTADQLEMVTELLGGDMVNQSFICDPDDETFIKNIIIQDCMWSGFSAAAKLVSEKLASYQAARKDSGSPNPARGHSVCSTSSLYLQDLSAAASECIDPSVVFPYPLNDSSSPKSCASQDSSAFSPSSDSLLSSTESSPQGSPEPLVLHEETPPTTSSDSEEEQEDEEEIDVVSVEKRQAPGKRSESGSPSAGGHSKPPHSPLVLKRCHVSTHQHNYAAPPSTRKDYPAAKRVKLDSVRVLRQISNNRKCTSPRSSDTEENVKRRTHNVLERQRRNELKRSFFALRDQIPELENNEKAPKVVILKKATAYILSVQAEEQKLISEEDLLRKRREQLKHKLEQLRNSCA
Sequence of Nuclear receptor subfamily 4 group A member 2 (Homo sapiens) (P43354 whole entry, looked up, the tested form may be a part): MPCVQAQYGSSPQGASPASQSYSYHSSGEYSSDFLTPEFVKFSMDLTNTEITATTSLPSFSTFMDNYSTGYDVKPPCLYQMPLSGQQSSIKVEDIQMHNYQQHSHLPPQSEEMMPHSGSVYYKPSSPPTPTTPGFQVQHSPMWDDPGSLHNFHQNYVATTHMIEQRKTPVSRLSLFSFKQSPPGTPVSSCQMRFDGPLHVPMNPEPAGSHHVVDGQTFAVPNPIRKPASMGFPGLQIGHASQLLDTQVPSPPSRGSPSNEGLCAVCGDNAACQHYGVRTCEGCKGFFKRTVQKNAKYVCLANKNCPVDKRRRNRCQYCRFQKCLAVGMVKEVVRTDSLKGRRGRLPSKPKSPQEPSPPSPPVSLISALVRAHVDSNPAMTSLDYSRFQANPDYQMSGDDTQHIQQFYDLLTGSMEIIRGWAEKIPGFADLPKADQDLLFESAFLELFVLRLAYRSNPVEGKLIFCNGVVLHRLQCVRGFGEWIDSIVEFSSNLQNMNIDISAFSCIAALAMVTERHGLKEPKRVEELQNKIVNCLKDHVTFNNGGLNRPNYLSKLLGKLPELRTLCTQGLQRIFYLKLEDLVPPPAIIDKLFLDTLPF
Sequence of Hepatocyte nuclear factor 4-alpha (Homo sapiens) (P41235 whole entry, looked up, the tested form may be a part): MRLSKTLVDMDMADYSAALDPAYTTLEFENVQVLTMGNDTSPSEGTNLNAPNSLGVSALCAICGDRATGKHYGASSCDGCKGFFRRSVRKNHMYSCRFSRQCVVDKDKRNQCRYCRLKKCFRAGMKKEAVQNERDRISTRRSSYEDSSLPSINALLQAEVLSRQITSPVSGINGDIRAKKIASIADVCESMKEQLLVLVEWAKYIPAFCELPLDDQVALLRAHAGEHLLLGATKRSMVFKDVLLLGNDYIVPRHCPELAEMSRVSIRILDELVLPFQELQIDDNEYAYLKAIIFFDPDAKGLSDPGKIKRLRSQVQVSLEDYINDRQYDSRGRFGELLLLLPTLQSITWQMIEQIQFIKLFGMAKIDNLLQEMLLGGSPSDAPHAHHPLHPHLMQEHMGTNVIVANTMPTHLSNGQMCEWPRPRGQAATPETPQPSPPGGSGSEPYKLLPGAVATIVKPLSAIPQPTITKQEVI
Sequence of Nuclear respiratory factor 1 (Homo sapiens) (Q16656 whole entry, looked up): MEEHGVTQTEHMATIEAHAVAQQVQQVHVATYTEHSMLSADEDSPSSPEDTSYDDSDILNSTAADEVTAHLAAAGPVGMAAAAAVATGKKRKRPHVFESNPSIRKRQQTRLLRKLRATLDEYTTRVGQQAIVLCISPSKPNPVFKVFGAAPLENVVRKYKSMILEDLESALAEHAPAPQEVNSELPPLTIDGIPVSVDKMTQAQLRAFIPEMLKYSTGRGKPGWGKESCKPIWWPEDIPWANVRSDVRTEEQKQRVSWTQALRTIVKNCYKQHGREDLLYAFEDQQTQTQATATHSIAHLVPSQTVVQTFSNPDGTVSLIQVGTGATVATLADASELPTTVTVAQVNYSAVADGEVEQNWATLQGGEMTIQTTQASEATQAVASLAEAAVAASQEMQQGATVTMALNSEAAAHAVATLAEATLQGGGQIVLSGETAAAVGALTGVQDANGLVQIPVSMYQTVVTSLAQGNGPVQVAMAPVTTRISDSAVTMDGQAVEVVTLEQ
Sequence of Oxysterols receptor LXR-beta (Homo sapiens) (P55055 whole entry, looked up, the tested form may be a part): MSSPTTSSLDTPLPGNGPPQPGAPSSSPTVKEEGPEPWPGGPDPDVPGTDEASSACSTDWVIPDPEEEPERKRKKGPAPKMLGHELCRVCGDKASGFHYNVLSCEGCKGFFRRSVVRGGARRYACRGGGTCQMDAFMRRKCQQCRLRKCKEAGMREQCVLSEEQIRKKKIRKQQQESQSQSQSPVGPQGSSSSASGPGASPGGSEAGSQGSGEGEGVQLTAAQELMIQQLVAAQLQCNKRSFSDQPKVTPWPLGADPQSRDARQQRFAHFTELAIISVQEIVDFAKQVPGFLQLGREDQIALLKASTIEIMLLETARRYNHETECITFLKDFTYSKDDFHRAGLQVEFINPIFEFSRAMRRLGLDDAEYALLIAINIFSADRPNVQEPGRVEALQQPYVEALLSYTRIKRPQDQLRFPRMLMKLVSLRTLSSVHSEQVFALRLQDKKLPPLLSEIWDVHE
Sequence of Cellular tumor antigen p53 (Homo sapiens) (P04637 whole entry, looked up): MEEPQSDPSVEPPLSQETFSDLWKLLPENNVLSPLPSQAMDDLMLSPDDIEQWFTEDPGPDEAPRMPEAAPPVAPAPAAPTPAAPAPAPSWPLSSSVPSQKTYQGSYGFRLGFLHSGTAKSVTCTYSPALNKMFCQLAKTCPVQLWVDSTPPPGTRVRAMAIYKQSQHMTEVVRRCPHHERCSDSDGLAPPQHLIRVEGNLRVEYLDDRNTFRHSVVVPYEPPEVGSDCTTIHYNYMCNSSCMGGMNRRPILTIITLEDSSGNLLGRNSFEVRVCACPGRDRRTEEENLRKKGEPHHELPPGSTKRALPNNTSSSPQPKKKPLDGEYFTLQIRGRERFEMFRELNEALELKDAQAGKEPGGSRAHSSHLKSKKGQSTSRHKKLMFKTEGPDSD
Sequence of Glucocorticoid receptor (Homo sapiens) (P04150 whole entry, looked up, the tested form may be a part): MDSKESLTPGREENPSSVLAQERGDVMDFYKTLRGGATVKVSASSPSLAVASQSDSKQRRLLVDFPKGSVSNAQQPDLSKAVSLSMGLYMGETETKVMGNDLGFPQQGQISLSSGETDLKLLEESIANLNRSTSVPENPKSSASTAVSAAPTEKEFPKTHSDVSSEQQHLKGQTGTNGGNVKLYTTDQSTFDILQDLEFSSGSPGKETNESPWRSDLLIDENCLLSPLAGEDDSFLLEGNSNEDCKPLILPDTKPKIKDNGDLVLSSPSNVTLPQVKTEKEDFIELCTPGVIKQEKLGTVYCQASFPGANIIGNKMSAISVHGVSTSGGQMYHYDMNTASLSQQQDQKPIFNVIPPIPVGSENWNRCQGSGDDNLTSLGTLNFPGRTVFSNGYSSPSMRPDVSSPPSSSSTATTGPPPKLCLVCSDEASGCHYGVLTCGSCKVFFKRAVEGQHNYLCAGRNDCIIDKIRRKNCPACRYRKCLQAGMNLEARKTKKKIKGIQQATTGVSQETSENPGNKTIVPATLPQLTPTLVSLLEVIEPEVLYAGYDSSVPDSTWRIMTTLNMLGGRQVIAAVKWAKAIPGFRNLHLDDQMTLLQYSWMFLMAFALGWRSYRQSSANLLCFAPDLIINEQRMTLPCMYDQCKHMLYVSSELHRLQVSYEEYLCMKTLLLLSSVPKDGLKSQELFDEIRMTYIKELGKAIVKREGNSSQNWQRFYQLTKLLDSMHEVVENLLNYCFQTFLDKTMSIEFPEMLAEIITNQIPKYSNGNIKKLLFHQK

In general, AC50 refers to the concentration at which the activity in the assay is half-maximal. For `CC(C)N1C(=O)N(c2ccccc2)CSC1=NC(C)(C)C`, the result in [1], in assay [2], in assay [3], in assay [4], in assay [5] and in assay [6] was inactive. Further, the outcome in assay [7], in assay [8] and in assay [9] was inactive. Besides, the AC50 in assay [10] is 22.9 µM (active); in [11], 30.4 µM (active).

Turning to `CN=C=S`, the molecule was called inactive in [12], in assay [13], in assay [14], in assay [15], in [16] and in [2]. The outcome in [3], in assay [4], in [5], in assay [6], in [9] and in assay [10] was inactive. Moreover, the result in assay [11] was inactive. Also, the AC50 was 13.8 µM (active) in [7] and 26.1 µM (active) in assay [8].

With `CCOc1cc(C(C)(C)C)ccc1C1COC(c2c(F)cccc2F)=N1` (centres undefined), the result in assay [15], in assay [2], in assay [3], in assay [4], in assay [5] and in assay [17] was inactive. For the same molecule, in [6], the result was inactive. Moreover, the AC50 in [7] was 1.62 µM (active); in assay [8] it was 0.581 µM (active); in assay [10], 37 µM (active); in assay [11], 29.7 µM (active).

For `CCNC(=O)NC(=O)C(C#N)=NOC`, the molecule was classed as inactive in assay [14], in assay [15], in assay [18], in assay [3], in [4] and in assay [5]. Besides, the call in [7], in assay [8], in assay [10] and in assay [11] was inactive.

As for `COCC(C)N(C(=O)CCl)c1c(C)csc1C` (centres undefined), the call in [14], in assay [16], in assay [2], in assay [18], in assay [3] and in [4] was inactive. Besides, the molecule was called inactive in [5], in [6], in [8], in assay [9], in assay [10] and in [11]. The AC50 in assay [7] was 2.31 µM (active).

With `CCCCC(O)(Cn1cncn1)c1ccc(Cl)cc1Cl` (centres undefined), the molecule was called inactive in assay [16], in assay [18], in [3], in [4], in [5] and in assay [17]. Also, the call in assay [6], in [9] and in [10] was inactive. Also, the values for the AC50 in assay [7], in [8] and in assay [11] were 20.8 µM (active), 62.5 µM (active) and 36.5 µM (active), respectively.

As for `Cn1c(-c2ccccc2)cc(-c2ccccc2)[n+]1C`, the molecule was called inactive in [13], in assay [14], in [15], in [2], in assay [3] and in assay [4]. The molecule was called inactive in assay [5], in assay [7], in assay [8], in assay [9] and in assay [10]. Also, the AC50 in assay [11] is 3.97 µM (active).

Take `COC(=O)NS(=O)(=O)c1ccc(N)cc1`: the molecule was called inactive in assay [14], in assay [16], in [3], in [4], in [5] and in assay [6]. Moreover, the molecule was called inactive in assay [7], in [8], in assay [9], in assay [10] and in [11].

With `OC(c1ccc(Cl)cc1)(c1ccc(Cl)cc1)C(Cl)(Cl)Cl`, the call in [1], in [14], in assay [15], in assay [16], in assay [3] and in assay [4] was inactive. Further, the molecule was classed as inactive in [5], in assay [6], in assay [7], in [8] and in assay [9]. Besides, the AC50 in assay [10] was 25.6 µM (active); in assay [11], 29.1 µM (active).

For the molecule `C=CCOC(=O)C(C)(C)OC(=O)c1cc(-n2c(=O)cc(C(F)(F)F)n(C)c2=O)ccc1Cl`, the molecule was classed as inactive in [14], in assay [3], in assay [4], in assay [5], in assay [8] and in assay [9]. The result in assay [10] was inactive. The AC50 in assay [7] was 21.9 µM (active); in [11] it was 2.18 µM (active).

With `Cc1cnc(C2=NC(C)(C(C)C)C(=O)N2)c(C(=O)O)c1` (centres undefined), the outcome in assay [13], in assay [14], in assay [15], in [3], in [4] and in [5] was inactive. Further, the call in assay [17], in assay [8], in assay [9], in assay [10] and in assay [11] was inactive. For the same molecule, the AC50 in assay [7] is 13 µM (active).
